# Measurements: PubChem BioAssay (Tox21)
# Records with an inconclusive call do not appear. Entries that show only a call come without a potency. The source made the active and inactive calls. Unless noted, the call rests on the fitted dose curve; in most records, active means well fitted curve in the direction sought with a large enough effect in the repeat runs; inconclusive means weak or mixed curves; inactive means no such curve, though single readings can be large; an effect the other way counts as inactive or inconclusive.
# Key:
# [1] = qHTS assay for small molecules that induce genotoxicity in human embryonic kidney cells expressing luciferase-tagged ATAD5 (AID 651632); further: nearly all actives have a fitted effect of over 15% in size
# Method in brief: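 Luminescent reporter readout, HEK293T ATAD5-luc line: 16 hr drug exposure (37C, 5% CO2) followed by Amplite, 30 min RT.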
# [2] = qHTS assay for small molecule agonists of the p53 signaling pathway - cell viability (AID 651633; calls by dose curve; further: nearly all actives have a fitted effect of over 30% in size; further: potency means the concentration at half of the fitted maximal effect)
# Method in brief: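 p53RE-bla cells were treated with compound for 16 hours at 37 C. Cytotoxicity was then measured as CellTiter-Glo luminescence after 30 min at room temperature.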
# [3] = qHTS assay for small molecules that induce genotoxicity in human embryonic kidney cells expressing luciferase-tagged ATAD5 - cell viability (AID 651634; calls by dose curve; further: nearly all actives have a fitted effect of over 25% in size)
# Method in brief: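 Viability read: CellTiter-Fluor fluorescence, 30 min at 37C. Cells: HEK293T, luciferase-tagged ATAD5. Exposure: 15.5 hr, 37C, 5% CO2, compound or DMSO vehicle.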
# [4] = qHTS assay for small molecule disruptors of the mitochondrial membrane potential - cell viability (AID 720634; calls by dose curve;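 further: human HepG2 liver cancer cells; series mostly up to about 83 µM; nearly all actives have a fitted effect of over 20% in size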)
# Method in brief: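 HepG2, 1 hr compound, 37 C. ATP luminescence via CellTiter-Glo, 30 min RT, same well as m-MPI.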
# [5] = qHTS assay for small molecule disruptors of the mitochondrial membrane potential (AID 720635); further: potency means the concentration at half of the fitted maximal effect
# Method in brief: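 HepG2 cells exposed to compound 1 hr at 37C, then Mito-MPS dye 30 min. Ratio read of aggregate (540/590 nm) versus monomer (490/535 nm) fluorescence.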
# [6] = qHTS assay to test for compound auto fluorescence at 590 nm (red) in HepG2 cells (AID 720674)
# Method in brief: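 HepG2 cells, 2,000 per well in MEM with 10% FBS, attached overnight at 37 C, then got 23 nL compound or DMSO. After 1 hr at 37 C, 5% CO2, red fluorescence was read at 540/590 nm against Rose Bengal sodium as reference.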
# [7] = qHTS assay to test for compound auto fluorescence at 535 nm (green) in HepG2 cells (AID 720675)
# [8] = qHTS assay to test for compound auto fluorescence at 460 nm (blue) in HEK293 cells (AID 720678)
# Method in brief: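 HEK293 cells (2,000/well, medium with 10% dialyzed FBS) attached 4-5 hr, then exposed to compound overnight at 37C, 5% CO2. Blue fluorescence read at 405/460 nm, with triamterene as reference fluorophore.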
# [9] = qHTS assay to test for compound auto fluorescence at 590 nm (red) in HEK293 cells (AID 720679)
# Method in brief: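 HEK293 cells (2,000/well, 10% dialyzed FBS) attached 4-5 hr, then dosed with compound or DMSO and incubated overnight at 37C, 5% CO2. Red fluorescence read at 540/590 nm, Rose Bengal sodium as reference fluorophore.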
SMILES,Potency [1],Potency [2],Potency [3],Potency [4],Potency [5],outcome [6],outcome [7],outcome [8],outcome [9]
C[C@H]1CNCCc2ccc(Cl)cc21,inactive,inactive,inactive,inactive,inactive,inactive,inactive,inactive,inactive
CC(=O)c1cc2c(cc1C)C(C)(C)C(C)CC2(C)C (centres undefined),inactive,61.1 µM (active),inactive,–,54.5 µM (active),inactive,inactive,–,inactive
COc1nn(C(=O)NS(=O)(=O)c2ccccc2OC(F)(F)F)c(=O)n1C,inactive,inactive,inactive,inactive,inactive,inactive,inactive,inactive,inactive
COP(=O)(OC)O/C(=C/Cl)c1cc(Cl)c(Cl)cc1Cl,inactive,inactive,inactive,inactive,–,inactive,inactive,inactive,inactive
CCOC(=O)COc1cc(-c2nn(C)c(OC(F)F)c2Cl)c(F)cc1Cl,inactive,inactive,inactive,inactive,–,inactive,inactive,inactive,inactive
C=COC(C)=O,inactive,inactive,inactive,inactive,–,inactive,inactive,inactive,inactive
Oc1ccc(Cl)c(Cl)c1Cl,inactive,inactive,inactive,inactive,4.49 µM (active),inactive,inactive,–,inactive
CCC(Cl)CCl (centres undefined),inactive,inactive,inactive,inactive,–,inactive,inactive,inactive,inactive
C=CC[C@]1(O)CC[C@H]2[C@@H]3CCC4=CC(=O)CCC4=C3C=C[C@@]21C,inactive,inactive,inactive,inactive,inactive,inactive,inactive,inactive,inactive
